Source: PubChem BioAssay
Most compounds without a hit are left out; they make up all but 2.3% or so of the library.
CHO-K1 Ca PAM: counter-screen for M1 PAMs: effect in parental CHO-K1 cells. ATP EC20, Fluo-8 calcium fluorescence; 0% at ATP EC20, 100% at ATP max. activation, % at 3 µM. 360,000 tested, 0.02% active. AID 602247;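 active = activation above the run cutoff, the mean activation of all test compounds plus 3 SD, cut at about 40% in these data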;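 also: peak over basal fluorescence ratio in a 140 s read after ATP addition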
M1 ag: human M1 muscarinic receptor agonism; P11229; CHO-K1 hM1, Fluo-8 calcium fluorescence, agonist mode; 0% DMSO, 100% acetylcholine EC100; activation, % at 3 µM; 360,000 tested, 0.33% active; AID 588814;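 active = activation above the run's mean compound activation plus 3 SD, cut at about 16% in these data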;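 also: peak over basal fluorescence ratio within a 140 s kinetic read after compound addition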
Target sequence (P11229 whole entry, looked up): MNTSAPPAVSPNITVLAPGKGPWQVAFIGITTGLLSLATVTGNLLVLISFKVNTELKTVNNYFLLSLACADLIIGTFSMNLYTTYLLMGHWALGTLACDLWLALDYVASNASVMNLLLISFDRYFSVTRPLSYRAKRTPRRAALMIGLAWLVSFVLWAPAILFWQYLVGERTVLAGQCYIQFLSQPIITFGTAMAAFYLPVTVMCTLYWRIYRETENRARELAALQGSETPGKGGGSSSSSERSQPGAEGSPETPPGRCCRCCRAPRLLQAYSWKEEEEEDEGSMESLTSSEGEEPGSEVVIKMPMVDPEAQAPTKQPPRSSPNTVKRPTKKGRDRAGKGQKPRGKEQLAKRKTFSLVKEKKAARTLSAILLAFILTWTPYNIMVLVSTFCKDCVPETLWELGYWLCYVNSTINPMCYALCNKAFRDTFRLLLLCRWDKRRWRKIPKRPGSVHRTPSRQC
CHO-K1 Ca antag: nonselective inhibitor or artifact in parental CHO-K1 cells | inhibition, % at 3 µM | 360,000 tested, 0.6% active | ATP-induced calcium, Fluo-8 fluorescence;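 active = inhibition above a per-plate cutoff, the plate's mean sample inhibition plus 3 SD, cut at about 24% in these data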
CHRM1 antagonist: human CHRM1 antagonism; CHO-K1 hM1, Fluo-8 calcium fluorescence, ACh EC80 antagonist; AID 588852; 360,000 tested, 1.3% active; inhibition, % at 3 µM; P11229;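 active = percent inhibition above its own plate's cutoff, namely the mean of that plate's compound wells plus 3 SD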;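 also: peak over basal fluorescence ratio during 140 s after agonist addition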
CHO-K1 Ca ag: counter-screen for M1 agonists: effect in parental CHO-K1 cells; Fluo-8 calcium fluorescence; scaled to maximal ATP response, vehicle zero; activation, % at 3 µM; 360,000 tested, 0.48% active; in the data active = activation above about 15%;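 also: untransfected CHO-K1 host cells lacking M1 receptor as counterscreen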
M1 PAM: positive allosteric modulators of human M1 muscarinic receptor. 360,000 tested, 0.088% active. P11229. CHO-K1 hM1, Fluo-8 calcium fluorescence, ACh EC20; 0% = ACh EC20, 100% = maximal ACh. activation, % at 3 µM; in the data active = activation above about 19%, passing the limit was not always enough
A number is an active result; 0 = inactive; - = no result shown.

SMILES	CHO-K1 Ca PAM	M1 ag	CHO-K1 Ca antag	CHRM1 antagonist	CHO-K1 Ca ag	M1 PAM
CN1CCC(OC(c2ccccc2)c2ccc(Cl)cc2)C1 (stereo unspecified)	0	0	0	100	0	0
CCCCN1CCc2c([nH]c3c(C)cccc23)C1=O	0	0	0	0	0	0
CCC(C)NC(=O)c1c(N)n(/N=C/c2ccccn2)c2nc3ccccc3nc12 (stereo unspecified)	0	0	0	0	0	0
O=C1CN(C(=O)COC(=O)c2oc3ccccc3c2COc2ccccc2)c2ccccc2N1	0	0	0	0	0	0
CCc1nc2ccc(C(=O)Nc3cc(-c4ccccc4)ccc3OC)cn2c1N(C)CCC(C)C	0	0	0	0	37	0
O=C(NCCCCO)c1c(-c2ccccc2)oc2c1C(OCCCCCO)CCC2 (stereo unspecified)	0	-	0	-	0	-
Cc1ccccc1NS(=O)(=O)c1cc(C(=O)NCc2ccncc2)ccc1Cl	0	0	0	0	0	0
Nc1ccccc1C(=O)N1O[C@@H]2C=C[C@H]1CC2	0	0	0	0	0	0
CCCCn1c(Cc2ccccc2)n[nH]c1=S	0	0	0	86	0	0
Cc1c(C(=O)N2CCN(C3CCS(=O)(=O)C3)CC2)oc2ccc(Cl)cc12 (stereo unspecified)	0	0	0	0	0	0
O=C(CSc1nnc(NC(=O)c2ccc(F)cc2F)s1)NC1CC1	0	0	0	0	0	0
Cc1cccc2cc3c(N)c(C(=O)N4CCc5ccccc54)sc3nc12	0	0	44.5	29.6	32.9	0
Cc1ccc(C)c(OCCC(=O)OCC(=O)NCCNC(=O)COC(=O)CCOc2cc(C)ccc2C)c1	0	0	26.6	47.2	0	0
Cc1ccc2[nH]c(C(=O)N3CCOCC3)cc2c1	0	0	25	0	0	0
O=C(COc1ccc2ccccc2c1)Nc1ccc(Cc2ccncc2)cc1	0	0	25	43	0	0
CCCC(=O)N1CCC1(C)C(=O)Nc1ccc(OC(F)F)cc1 (stereo unspecified)	0	0	0	0	0	0
O=C(CN1C2CCCC1CC(NC(=O)C1CCCCC1)C2)Nc1ccccc1 (stereo unspecified)	0	0	0	0	0	0
COC(=O)c1ccc(C2C(C(=O)Nc3ccc(C)cc3C)=C(C)Nc3ncnn32)cc1 (stereo unspecified)	0	0	23.8	0	0	0
COc1ccc2nc3c(cc2c1)c(NC(=O)C1CCCO1)nn3CC(C)C (stereo unspecified)	0	0	26.1	0	0	0
CCN(CC)CCCNc1nc(N)c([N+](=O)[O-])c(N2CCCCCC2)n1	0	0	0	64.8	0	0
CC(O)(C#CCN1CCCCCC1)c1ccccc1 (stereo unspecified)	0	0	0	41	0	0
O=C(O)c1cccc2c1-c1ccccc1/C2=N\Nc1ccccc1	0	0	0	0	0	0
O=C(NC1CC2CCC(C1)N2C(=O)NCc1ccccc1)C1CC1 (stereo unspecified)	0	0	0	37	0	0
S=c1[nH]nc(CN2CCCCC2)n1Cc1ccccc1	0	0	0	43	0	0
Cc1ccc(C(C)NC(=O)c2ccncc2)c(C)c1 (stereo unspecified)	0	0	0	0	0	0
SMILES	CHO-K1 Ca PAM	M1 ag	CHO-K1 Ca antag	CHRM1 antagonist	CHO-K1 Ca ag	M1 PAM
Cc1ccc(CNS(=O)(=O)c2c(C(=O)N3CCCCC3)c(C)n(C)c2C)o1	0	0	0	0	0	0
Cc1cccc(-c2nc3sc(C)cc3c(=O)o2)c1	0	0	0	0	0	0
CCCCCCn1c(=O)[nH]c2nc3cc(N)c(C)cc3nc2c1=O	0	61	29	32	60	0
c1ccc2c(c1)OCC(CNc1ncnc3sccc13)O2 (stereo unspecified)	0	0	30.7	0	0	0
COc1ccc(CC(=O)Nc2cccc(-c3nnc(-c4cccc(C)c4)o3)c2)cc1OC	0	0	0	38.1	0	0
C=C1c2nc3ccccc3n2C=C(c2ccc(C)cc2)N1c1ccccc1	0	0	0	0	0	0
O=Nc1c(O)n(Cc2cccc(C(F)(F)F)c2)c2ccccc12	0	19.1	0	0	0	0
CN1CCN(CC#CCn2c3ccccc3c3ccccc32)CC1	0	0	0	36	0	0
CC(=O)c1cccc(N=c2scc(-c3ccc(S(=O)(=O)N4CCOCC4)cc3)n2CCO)c1	0	0	32	0	0	0
COc1cccc(CNS(=O)(=O)c2ccccc2Br)c1OC	0	0	0	0	0	0
CCc1nc2ccc(C(=O)Nc3cc(-c4ccccc4)ccc3OC)cn2c1N(C=O)CCC(C)C	0	0	0	0	0	0
CCN(C[C@H]1N[C@@](Cc2ccccc2)(C(=O)OC)[C@H]2C(=O)N(C)C(=O)[C@@H]12)C(=O)C1CCCCC1	0	0	26.4	0	0	0
NC(=NCc1ccc2c(c1)OCO2)NC(=O)c1ccccc1	0	0	0	24.4	0	0
Cc1ccc(NC(=O)Nc2c(C)[nH]c(=O)[nH]c2=O)cc1Cl	0	0	0	0	0	0
Cc1ccc(-c2nnn(CC(=O)N(CC(=O)NC3CCCC3)c3cccc(F)c3)n2)o1	0	0	0	0	0	0
CC(C)(CNC(=O)Cc1ccc(NS(=O)(=O)c2cccc(C(F)(F)F)c2)cc1)N1CCOCC1	0	0	0	34	0	0
CCN(CC)CCNC(=O)c1ccc(NC(=O)c2ccc(S(=O)(=O)N3CCCC3)cc2)cc1	0	0	0	0	0	0
Cc1c(N=Cc2nc3ccccc3[nH]2)c(=O)n(-c2ccccc2)n1C	0	0	31	0	0	0
CCOC(=O)C(NC(=O)N(C)C)(Nc1sc(C)c(CC)c1C#N)C(F)(F)F (stereo unspecified)	0	0	0	0	0	0
O=C1C2C3CC(C(Br)C3Br)C2C(=O)N1c1nccs1 (stereo unspecified)	0	0	0	0	0	0
CCOC(=O)c1c(-c2ccccc2)csc1NC(=O)/C(C#N)=C/c1ccc(OC)c(OC)c1	0	0	0	0	0	0
CS(=O)(=O)Nc1ccc(C(=O)NCc2ccco2)cc1	0	0	0	0	0	0
CC(C)(O)c1ccc2c(c1)CCC1C(C)(C(=O)O)CCCC21C (stereo unspecified)	0	0	0	0	0	0
CCC(=O)c1ccc(OCc2ccc(C(=O)c3ccccc3)cc2)cc1	0	0	0	51.0	0	0
Cc1c(OCC(=O)NCCN2CCOCC2)ccc2c(-c3ccccc3)cc(=O)oc12	0	0	0	0	0	0
COc1cc(C(=O)NC(=S)Nc2ccc(N3CCCC3)cc2)cc(OC)c1OC	0	0	0	0	0	0
